Assay results as given in PubChem BioAssay (NCATS).
Records with an inconclusive call do not appear. Activity calls are given as the source filed them. Calls follow the shape of the dose curve; as a rule, active = well fitted curve in the direction sought with a large enough effect; inconclusive = small, poorly fitted or top-dose-only effect, or another doubt; inactive = no such curve, though single readings can be large; an effect the other way counts as inactive or inconclusive.

What was measured:
[1] = P-glycoprotein substrates identified in KB-8-5-11 adenocarcinoma cell line, qHTS therapeutic library screen (AID 1346987); conditions: KB-8-5-11 (P-gp overexpressing) viability, CellTiter-Glo, 72 h; series mostly up to 44.5 µM; also: nearly all actives have a fitted effect of over 65% in size
How it was run: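 Human cervical adenocarcinoma KB-8-5-11 cells, selected in colchicine to over-express P-gp and assayed without it, were exposed for 72 h to titrated compounds. An ATP-based luminescent viability signal gave AC50.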

[2] = NS1 protein of Zika virus - qHTS assay to identify small molecule inhibitors in human HEK 293 cells (AID 1347053); conditions: HEK293 ZIKV MR766 infection, NS1 TR-FRET, 24 h; series mostly up to 46.1 µM; also: nearly all actives have a fitted effect of over 55% in size
How it was run: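 In this cell-based screen, HEK 293 cultures received compound for one hour before Zika MR766 at MOI = 0.5. NS1 was quantified 24 hours later by TR-FRET, normalized to virus-free wells and infected wells.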

[3] = qHTS of pediatric cancer cell lines to identify multiple opportunities for drug repurposing: Primary screen for TC32 cells (AID 1347089); conditions: TC32 Ewing sarcoma viability, CellTiter-Glo luminescence, 48 h; series mostly up to 45.8 µM; also: nearly all actives have a fitted effect of over 60% in size
How it was run: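 A viability screen of TC32 cells was run over 48 h, with primary MIPE doses spanning 0.78 nM–46 µM and NPC doses 0.59 nM–46 µM. ATP luminescence (CellTiter-Glo) served as the read-out.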

[4] = qHTS of pediatric cancer cell lines to identify multiple opportunities for drug repurposing: Primary screen for DAOY cells (AID 1347090); conditions: DAOY medulloblastoma viability, CellTiter-Glo luminescence, 48 h; series mostly up to 46 µM; also: nearly all actives have a fitted effect of over 55% in size
How it was run: (§1)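 Eight- or eleven-point concentration series, 48 h treatment at 37 degrees C in growth media; readout CellTiter-Glo luminescence. Potency and efficacy were taken from the concentration-response curves.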

[5] = qHTS of pediatric cancer cell lines to identify multiple opportunities for drug repurposing: Primary screen for SJ-GBM2 cells (AID 1347091); conditions: SJ-GBM2 viability, CellTiter-Glo luminescence, 48 h; series mostly up to 46 µM
How it was run: as §1

[6] = qHTS of pediatric cancer cell lines to identify multiple opportunities for drug repurposing: Primary screen for A673 cells (AID 1347092); conditions: A673 Ewing sarcoma viability, CellTiter-Glo ATP luminescence, 48 h; series mostly up to 46 µM; also: nearly all actives have a fitted effect of over 45% in size
How it was run: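 Titration-based qHTS on A673 cells: MIPE compounds spanned 11 points (0.78 nM to 46 µM final), NPC compounds 8 points (0.59 nM to 46 µM final). Viability after 48 h was measured by ATP luminescence.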

[7] = qHTS of pediatric cancer cell lines to identify multiple opportunities for drug repurposing: Primary screen for SK-N-MC cells (AID 1347093); conditions: SK-N-MC viability, CellTiter-Glo luminescence, 48 h; series mostly up to 46 µM
How it was run: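 Metabolically active cells were quantified by ATP-dependent luminescence (CellTiter-Glo, 15 min at room temperature) following 48 h treatment. Cells had been plated at 500-1,000 per well and settled for 5 h beforehand.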

[8] = qHTS of pediatric cancer cell lines to identify multiple opportunities for drug repurposing: Primary screen for BT-37 cells (AID 1347094); conditions: BT-37 viability, CellTiter-Glo luminescence, 48 h; series mostly up to 57.3 µM
How it was run: (§2)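 Following a 5-hour attachment period, cells at 500-1,000/well received compounds and were cultured for 48 hours. CellTiter-Glo was added and luminescence read to estimate viable, metabolically active cells.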

[9] = qHTS of pediatric cancer cell lines to identify multiple opportunities for drug repurposing: Primary screen for NB-EBc1 cells (AID 1347095); conditions: NB-EBc1 neuroblastoma viability, CellTiter-Glo luminescence, 48 h; series mostly up to 46 µM
How it was run: as §2

Measured: Potency

C[C@@H]1O[C@@H](OC[C@H]2O[C@@H](Oc3c(-c4ccc(O)c(O)c4)oc4cc(O)cc(O)c4c3=O)[C@H](O)[C@@H](O)[C@@H]2O)[C@H](O)[C@H](O)[C@H]1O
inactive: [1] | [2] | [3] | [4] | [5] | [6] | [7] | [8] | [9]

CC(=O)N[C@H]1[C@H]([C@H](O)[C@H](O)CO)OC(C(=O)O)=C[C@@H]1N=C(N)N
inactive: [1] | [2] | [3] | [4] | [5] | [6] | [7] | [8] | [9]

CC(CN(C)C)C(C)(O)Cc1ccc(Cl)cc1 (stereo not given)
inactive: [1] | [2] | [3] | [4] | [5] | [6] | [7] | [8] | [9]

CC(C)NC[C@@H](O)COc1ccc(CC(N)=O)cc1
inactive: [1] | [2] | [3] | [4] | [5] | [6] | [7] | [8] | [9]

NC(=O)NC1NC(=O)NC1=O (stereo not given)
inactive: [1] | [2] | [3] | [4] | [5] | [6] | [7] | [8] | [9]

O=C(O)CCC(=O)O
inactive: [1] | [2] | [3] | [4] | [5] | [6] | [7] | [8] | [9]

O=C1c2ccccc2C(=O)C1c1ccc(Br)cc1
inactive: [1] | [2] | [3] | [4] | [5] | [6] | [7] | [8] | [9]

CC1(C)[C@@H](OC(=O)CCC(=O)O)CC[C@]2(C)[C@H]3C(=O)C=C4[C@@H]5C[C@@](C)(C(=O)O)CC[C@]5(C)CC[C@@]4(C)[C@]3(C)CC[C@@H]12
inactive: [1] | [2] | [3] | [4] | [5] | [6] | [7] | [8] | [9]

NS(=O)(=O)c1cc2c(cc1C(F)(F)F)NCNS2(=O)=O
inactive: [1] | [2] | [3] | [4] | [5] | [6] | [7] | [8] | [9]

C1CCN2C[C@@H]3C[C@@H](CN4CCCC[C@@H]34)[C@H]2C1
inactive: [1] | [2] | [3] | [4] | [5] | [6] | [7] | [8] | [9]

CCCC(O)C(CC)CO (stereo not given)
inactive: [1] | [2] | [3] | [4] | [5] | [6] | [7] | [8] | [9]

CCc1cccc(CC)c1NC(=O)CN(CC(=O)O)CC(=O)O
inactive: [1] | [2] | [3] | [4] | [5] | [6] | [7] | [8] | [9]

Cc1cc(OI)c(C(C)C)cc1-c1cc(C(C)C)c(OI)cc1C
inactive: [1] | [2] | [3] | [4] | [5] | [6] | [7] | [8] | [9]

Cc1c(N(C)C)c(=O)n(-c2ccccc2)n1C
inactive: [1] | [2] | [3] | [4] | [5] | [7] | [8] | [9]

CC(=O)Nc1ccccc1
inactive: [1] | [2] | [3] | [4] | [5] | [7] | [8] | [9]

CC(=O)N(CC(O)CN(C(C)=O)c1c(I)c(C(=O)NCC(O)CO)c(I)c(C(=O)NCC(O)CO)c1I)c1c(I)c(C(=O)NCC(O)CO)c(I)c(C(=O)NCC(O)CO)c1I (stereo not given)
inactive: [1] | [2] | [3] | [4] | [5] | [7] | [8] | [9]

CNCc1ccccc1
inactive: [1] | [2] | [3] | [4] | [5] | [6] | [8] | [9]

Cc1c(NC(=O)c2cccnc2)c(=O)n(-c2ccccc2)n1C
inactive: [1] | [2] | [3] | [4] | [6] | [7] | [8] | [9]

CCCCCCCC(=O)OCC(COC(=O)CCCCCCC)OC(=O)CCCCCCC
inactive: [1] | [2] | [3] | [4] | [5] | [6] | [8] | [9]
